According to PubChem BioAssay (NCI):
About 79,000 compounds went through this panel and 15% of them were active in at least one assay; those are over-represented in the sample as a whole. Active and inactive are the calls of the source. Cut-off read from the data, not from the text of the source: active = growth inhibition above about 70%; inactive = the rest.

Key:
[1] = NCI Yeast Anticancer Drug Screen. Data for the rad52 strain (AID 147);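 note: 0% = growth of vehicle-treated control cultures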; details: S. cerevisiae rad52 mutant growth inhibition, active compounds read high
How it was run: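 Yeast strain carrying a DNA damage repair alteration was exposed to test compounds. Growth inhibition was measured relative to vehicle-treated controls.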

[2] = NCI Yeast Anticancer Drug Screen. Data for the wt1 strain (AID 149);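 note: 0% = growth of vehicle-treated wt1 cultures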; details: S. cerevisiae wt1 strain (SPY 50644) growth inhibition, active compounds read high
How it was run: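 Compounds are added to wt1 yeast cultures. Growth is then measured. Inhibition is expressed relative to vehicle-treated controls.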

[3] = NCI Yeast Anticancer Drug Screen. Data for the rad50EPP+ strain (AID 151);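 note: 0% = growth of vehicle-treated control cultures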; details: S. cerevisiae rad50 mutant strain, active compounds read high
How it was run: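 Yeast strain carrying rad50 alteration (rad50EPP+) exposed to compounds; growth inhibition measured relative to vehicle-treated controls.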

[4] = NCI Yeast Anticancer Drug Screen. Data for the rad50 strain (AID 155);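 note: 0% = growth of vehicle-only cultures of the same strain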; details: S. cerevisiae rad50 strain growth inhibition, active compounds read high
How it was run: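 Inhibition values express reduced yeast growth in compound-treated cultures relative to vehicle-treated controls.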

[5] = NCI Yeast Anticancer Drug Screen. Data for the mec2-1 strain (AID 157); details: S. cerevisiae mec2-1 strain, active compounds read high
How it was run: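 mec2-1 yeast strain, carrying an alteration in DNA damage repair or cell cycle control, was exposed to compounds; growth inhibition was measured relative to vehicle-treated controls.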

[6] = NCI Yeast Anticancer Drug Screen. Data for the rad14 strain (AID 159);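 note: 0% = growth of vehicle-treated control cultures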; details: S. cerevisiae rad14 strain growth inhibition, active compounds read high
How it was run: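 A mutant yeast strain defective in DNA damage repair is treated with compound; inhibition of its growth is scored against untreated, vehicle-exposed cultures.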

[7] = NCI Yeast Anticancer Drug Screen. Data for the sgs1 mgt1 strain (AID 161);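 note: 0% = growth of cultures given vehicle only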; details: S. cerevisiae sgs1 mgt1 strain, active compounds read high
How it was run: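 Growth of a repair-deficient yeast mutant was monitored after compound treatment and expressed as inhibition relative to vehicle-treated cultures.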

[8] = NCI Yeast Anticancer Drug Screen. Data for the CLN2oe strain (AID 163);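 note: 0% = growth of vehicle-only control cultures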; details: S. cerevisiae CLN2oe strain, active compounds read high
How it was run: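 Yeast cells carrying a defined cell-cycle control alteration were exposed to test compounds. Growth inhibition was scored against vehicle-treated control cultures.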

[9] = NCI Yeast Anticancer Drug Screen. Data for the cln2 rad14 strain (AID 165);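 note: 0% = growth equal to vehicle treated cultures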; details: S. cerevisiae cln2 rad14 strain, active compounds read high
How it was run: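 Yeast carrying cln2 and rad14 alterations (cell cycle control and DNA damage repair) were exposed to compounds. Growth inhibition was measured against vehicle-treated controls.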

[10] = NCI Yeast Anticancer Drug Screen. Data for the bub3 strain (AID 167); details: S. cerevisiae bub3 mutant strain, active compounds read high
How it was run: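 Steps: expose the mutant yeast strain to compound; grow alongside vehicle-treated cultures; measure growth; express inhibition against the vehicle cultures.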

[11] = NCI Yeast Anticancer Drug Screen. Data for the wt2 strain (AID 169);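 note: 0% = growth of vehicle-treated yeast cultures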; details: S. cerevisiae wt2 strain growth inhibition, active compounds read high
How it was run: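 Yeast cells were exposed to test compounds, and growth inhibition was measured relative to vehicle-treated controls.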

[12] = NCI Yeast Anticancer Drug Screen. Data for the mlh1 strain (AID 171);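 note: 0% = growth of vehicle-treated control cultures of the same strain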; details: S. cerevisiae mlh1 strain growth inhibition, active compounds read high
How it was run: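 Yeast carrying a defined genetic alteration in DNA damage repair or cell cycle control were exposed to test compounds. Growth inhibition was measured relative to vehicle-treated controls.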

[13] = NCI Yeast Anticancer Drug Screen. Data for the sgs1 strain (AID 173);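 note: 0% = growth of vehicle-only control cultures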; details: S. cerevisiae sgs1 mutant, active compounds read high
How it was run: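 Yeast mutant strains carrying defined defects in DNA damage repair or cell cycle control were exposed to test compounds. Growth inhibition was scored against vehicle-treated controls.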

[14] = NCI Yeast Anticancer Drug Screen. Data for the mlh1 rad18 strain (AID 175); details: S. cerevisiae mlh1 rad18 strain growth inhibition, active compounds read high
How it was run: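 Growth inhibition of the yeast strain was measured after compound exposure and expressed relative to vehicle-treated controls. The strain carries defined defects in DNA damage repair.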

[15] = NCI Yeast Anticancer Drug Screen. Data for the rad18 strain (AID 177); details: S. cerevisiae rad18 mutant growth inhibition, active compounds read high
How it was run: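 Yeast carrying a defined DNA damage repair alteration were exposed to compounds. Growth inhibition was expressed relative to vehicle-treated controls.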

[16] = at 5.0 µM (retest, dose inferred, filed as 0.5)
[17] = at 50.0 µM (retest, dose inferred, filed as 5.0)

Measured: growth inhibition

CCN1/C(=C/c2ccc3ccccc3[n+]2CC)C=Cc2ccccc21
inactive: [1]; at 1.2 µM -19% | [1]; at 3.7 µM -14% | [2]; at 1.2 µM -13% | [2]; at 3.7 µM -12% | [3]; at 1.2 µM 4% | [3]; at 3.7 µM 6% | [3]; at 11.0 µM 8% | [3]; at 33.0 µM 67% | [4]; at 1.2 µM -3% | [4]; at 3.7 µM -2% | [5]; at 1.2 µM -3% | [5]; at 3.7 µM 16% | [6]; at 1.2 µM -27% | [6]; at 3.7 µM 1% | [7]; [16] 7% | [8]; at 1.2 µM 0% | [8]; at 3.7 µM 10% | [9]; [16] 58% | [10]; at 1.2 µM -3% | [10]; at 3.7 µM 37% | [10]; [16] 42% | [11]; at 1.2 µM -32% | [11]; at 3.7 µM -20% | [11]; at 11.0 µM 57% | [12]; at 1.2 µM -27% | [12]; at 3.7 µM -15% | [12]; at 11.0 µM 41% | [13]; at 1.2 µM -9% | [13]; at 3.7 µM -17% | [15]; at 1.2 µM -5% | [15]; at 3.7 µM -4%
active: [1]; at 11.0 µM 87% | [1]; at 33.0 µM 98% | [1]; at 100.0 µM 98% | [2]; at 11.0 µM 75% | [2]; at 33.0 µM 99% | [2]; at 100.0 µM 99% | [3]; at 100.0 µM 92% | [4]; [16] 99% | [4]; at 11.0 µM 81% | [4]; at 33.0 µM 97% | [4]; [17] 97% | [4]; at 50.0 µM 90.5% | [4]; at 100.0 µM 96% | [5]; [16] 99% | [5]; at 11.0 µM 98% | [5]; at 33.0 µM 99% | [5]; [17] 98% | [5]; at 50.0 µM 92% | [5]; at 100.0 µM 99% | [6]; at 11.0 µM 98% | [6]; at 33.0 µM 98% | [6]; at 100.0 µM 98% | [7]; [17] 98% | [7]; at 50.0 µM 93% | [8]; at 11.0 µM 94% | [8]; at 33.0 µM 99% | [8]; at 100.0 µM 98% | [9]; [17] 100% | [9]; at 50.0 µM 90.9% | [10]; at 11.0 µM 96% | [10]; at 33.0 µM 98% | [10]; [17] 99% | [10]; at 50.0 µM 91% | [10]; at 100.0 µM 98% | [11]; at 33.0 µM 98% | [11]; at 100.0 µM 98% | [12]; at 33.0 µM 97% | [12]; at 100.0 µM 97% | [13]; at 11.0 µM 93% | [13]; at 33.0 µM 97% | [13]; at 100.0 µM 97% | [14]; [16] 100% | [14]; [17] 99% | [14]; at 50.0 µM 90.2% | [15]; at 11.0 µM 90% | [15]; at 33.0 µM 96% | [15]; at 100.0 µM 97%

CC(=O)Oc1ccc(C(=O)c2ccccc2)c(O)c1
active: [1]; at 100.0 µM 96% | [2]; at 100.0 µM 96% | [3]; at 100.0 µM 85% | [4]; [17] 95% | [4]; at 50.0 µM 70.2% | [4]; at 100.0 µM 96% | [5]; [17] 99% | [5]; at 100.0 µM 96% | [6]; at 100.0 µM 92% | [8]; at 100.0 µM 96% | [9]; [17] 82% | [10]; [17] 88% | [10]; at 50.0 µM 74% | [10]; at 100.0 µM 95% | [11]; at 100.0 µM 94% | [12]; at 100.0 µM 96% | [13]; at 100.0 µM 96% | [14]; [17] 98% | [15]; at 100.0 µM 97%
inactive: [1]; at 1.2 µM -7% | [1]; at 3.7 µM -10% | [1]; at 11.0 µM 2% | [1]; at 33.0 µM 28% | [2]; at 1.2 µM -2% | [2]; at 3.7 µM -1% | [2]; at 11.0 µM -4% | [2]; at 33.0 µM 10% | [3]; at 1.2 µM 14% | [3]; at 3.7 µM 20% | [3]; at 11.0 µM 19% | [3]; at 33.0 µM 47% | [4]; at 1.2 µM -4% | [4]; at 3.7 µM 1% | [4]; [16] 60% | [4]; at 11.0 µM -2% | [4]; at 33.0 µM 32% | [5]; at 1.2 µM -31% | [5]; at 3.7 µM -5% | [5]; [16] 64% | [5]; at 11.0 µM 2% | [5]; at 33.0 µM 26% | [5]; at 50.0 µM 50% | [6]; at 1.2 µM -24% | [6]; at 3.7 µM -20% | [6]; at 11.0 µM -19% | [6]; at 33.0 µM 21% | [8]; at 1.2 µM -7% | [8]; at 3.7 µM -9% | [8]; at 11.0 µM -10% | [8]; at 33.0 µM 12% | [9]; [16] 27% | [9]; at 50.0 µM 58.9% | [10]; at 1.2 µM -36% | [10]; at 3.7 µM -38% | [10]; [16] 5% | [10]; at 11.0 µM -58% | [10]; at 33.0 µM -25% | [11]; at 1.2 µM -3% | [11]; at 3.7 µM 7% | [11]; at 11.0 µM 7% | [11]; at 33.0 µM 21% | [12]; at 1.2 µM -2% | [12]; at 3.7 µM -1% | [12]; at 11.0 µM 0% | [12]; at 33.0 µM 36% | [13]; at 1.2 µM 6% | [13]; at 3.7 µM 10% | [13]; at 11.0 µM 13% | [13]; at 33.0 µM 46% | [14]; [16] 50% | [14]; at 50.0 µM 61.8% | [15]; at 1.2 µM 0% | [15]; at 3.7 µM 13% | [15]; at 11.0 µM 17% | [15]; at 33.0 µM 39%

OB(O)c1ccccc1C#Cc1ccccc1B(O)O
inactive: [1]; at 1.2 µM 2% | [1]; at 3.7 µM 7% | [1]; at 11.0 µM 24% | [1]; at 33.0 µM 59% | [2]; at 1.2 µM -2% | [2]; at 3.7 µM 0% | [2]; at 11.0 µM 6% | [2]; at 33.0 µM 18% | [2]; at 100.0 µM 59% | [3]; at 1.2 µM 0% | [3]; at 3.7 µM 6% | [3]; at 11.0 µM 36% | [3]; at 33.0 µM 69% | [4]; at 1.2 µM 7% | [4]; at 3.7 µM 17% | [4]; [16] 12% | [4]; at 11.0 µM 47% | [4]; at 50.0 µM 61.5% | [5]; at 1.2 µM -6% | [5]; at 3.7 µM 1% | [5]; [16] 5% | [5]; at 11.0 µM 13% | [5]; at 33.0 µM 43% | [5]; [17] 50% | [5]; at 50.0 µM 50%
active: [1]; at 100.0 µM 95% | [3]; at 100.0 µM 85% | [4]; at 33.0 µM 84% | [4]; [17] 79% | [4]; at 100.0 µM 96%
